Assay results reported in PubChem BioAssay AID504652 (National Center for Advancing Translational Sciences (NCATS), 2011).
Out of some 360,000 compounds screened, about 11,000 (3.1%) were called active. What follows is part of a selection rich in actives, with near analogues and random picks from the rest. Values without a mark were called inactive. No stated cut-off is given here; in the data, active means activity change below about -30%; inactive means the rest.

The molecules below were run against D(1A) dopamine receptor (Homo sapiens) (UniProt P21728) (assay: Antagonist of Human D 1 Dopamine Receptor: qHTS). Details: HEK293 TREx D1 cells, calcium flux, dopamine EC80; at 10 µM; stronger effect = lower value.
Procedure, shortened: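 Using tetracycline-induced force-coupled D1 Hek293 cells and a calcium dye, signals were followed for 180 s after compound, then for 180 s after EC80 dopamine, to detect inhibitors.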
On the % scale 0 is the no-effect control and ±100 the full control effect.

Sequence of D(1A) dopamine receptor (Homo sapiens) (P21728 whole entry, looked up): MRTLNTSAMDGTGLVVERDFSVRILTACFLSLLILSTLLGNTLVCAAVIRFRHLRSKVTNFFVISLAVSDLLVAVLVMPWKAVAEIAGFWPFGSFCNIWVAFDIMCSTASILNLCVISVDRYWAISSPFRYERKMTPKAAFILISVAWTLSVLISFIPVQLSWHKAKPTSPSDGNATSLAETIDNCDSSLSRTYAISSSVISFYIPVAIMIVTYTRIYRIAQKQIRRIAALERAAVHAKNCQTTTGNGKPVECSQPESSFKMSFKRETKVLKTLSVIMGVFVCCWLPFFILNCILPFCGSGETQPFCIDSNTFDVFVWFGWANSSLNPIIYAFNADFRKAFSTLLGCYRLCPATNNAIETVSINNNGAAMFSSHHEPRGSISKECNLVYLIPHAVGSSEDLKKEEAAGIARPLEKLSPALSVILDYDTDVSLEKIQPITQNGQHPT

| SMILES | activity change, negative = inhibition |
| --- | --- |
| O=c1c2ccccc2[nH]c(=S)n1CCN1CCC(=C(c2ccc(F)cc2)c2ccc(F)cc2)CC1 | -22.1% |
| O=C(NCCc1ccc(Cl)cc1Cl)c1cc([N+](=O)[O-])c[nH]c1=O | -1.06% |
| Cc1ccc(OCc2nc(C#N)c(N3CCCC3)o2)cc1 | -1.06% |
| CN(CC1CCCO1)S(=O)(=O)c1ccc(C(=O)Nc2ccc([N+](=O)[O-])cc2)cc1 (centres undefined) | -32.3% (active) |
| COc1cc(Br)cc2cc(S(=O)(=O)c3ccccc3)c(=O)oc12 | -1.47% |
| COc1cccc(C(=O)Nc2ccc3oc(-c4ccc5ccccc5c4)nc3c2)c1 | 7.96% |
| COc1cc(C(=O)NCCS(=O)(=O)N2CCN(c3ccccc3)CC2)cc(OC)c1OC | -13.9% |
| COc1ccc2c(c1)Cc1sc(NC(=O)c3ccccc3Br)nc1-2 | 6.21% |
| Cc1ccc(-c2cc(N)n(Cc3cccc(Cl)c3)n2)cc1 | -6.88% |
| COc1cc(OC)c(C(=O)NC2CC(C)(C)NC(C)(C)C2)cc1OC | -1.99% |
| Cc1c(C(=O)NC(C)C2CC3CCC2C3)cccc1[N+](=O)[O-] (centres undefined) | 18.8% |
| CCOC(=O)C1CCCN(C(=O)Cn2ncc3c(C)n(Cc4ccc(F)cc4)c(C)c3c2=O)C1 (centres undefined) | -36.8% (active) |
| O=C(COC(=O)C1CC2C=CC1C2)Nc1ccccc1 (centres undefined) | -18.1% |
| Cc1ccsc1/C=N/n1c(=S)[nH]nc(C)c1=O | 0.744% |
| CCn1c(SCc2cc(=O)n3ccsc3n2)nc2ccccc21 | -2.02% |
| CCCCOC(=O)c1[nH]c(C)c(C(=O)OC)c1C | -0.924% |
| CCOc1cccc(CNC(=O)c2ccc(N3CCCC3)c(NC(=O)Nc3ccccc3CC)c2)c1 | 4.78% |
| CCOC(=O)c1[nH]c2ccc(OC)cc2c1NC(=O)N1CCOCC1 | -7.34% |
| O=C(NCCCN1CCOCC1)c1ccc([N+](=O)[O-])cc1[N+](=O)[O-] | -7.86% |
| C/C(N)=C(/C#N)C(=O)COC(=O)C1=NN(c2ccccc2)C(=O)CC1 | -6.72% |
| COc1ccc(C2=NOC(COC(=O)c3ccc4ccccc4n3)C2)cc1 (centres undefined) | -39.5% (active) |
| C=CCOc1ccc(Cl)cc1CNCCCN1CCOCC1 | -32.4% (active) |
| Cn1c(CNC(=O)c2ccccc2F)nnc1SCc1ccc(F)cc1 | 26.9% |
| Cc1oc2ccc(O)c(CN3CCCCC3)c2c1C(=O)Nc1cccc(C(F)(F)F)c1 | 11.6% |
| O=C(O)c1cccnc1Sc1ncnc2sc3c(c12)CCC3 | 11.4% |
| CCN(CC)C(=O)C(=O)c1cn(CC(=O)NCc2ccc3c(c2)OCO3)c2ccccc12 | -3.14% |
| Cc1ccc(C)c(S(=O)(=O)n2cnc3ccccc32)c1 | 1.78% |

| SMILES | activity change, negative = inhibition |
| --- | --- |
| CC(=O)Nc1cccc(NC(=O)CSc2nccn2Cc2ccc3c(c2)OCO3)c1 | 1.91% |
| C#CCOCCOCCOCCNc1nc(N2CCN(C(=O)[C@H](C(C)C)n3cc(CCO)nn3)CC2)nc(N2CCN(C(=O)[C@H](C(C)C)n3cc(CCO)nn3)CC2)n1 | 7.62% |
| COc1ccccc1-c1ccnc2[nH]n(-c3ccccc3)c(=O)c12 | -7.97% |
| Cc1ccc(-c2nc(CS(=O)(=O)CC(=O)NCc3ccccc3Cl)c(C)o2)cc1 | 3.92% |
| Cc1cccc(C(=O)Nc2ccc(S(=O)(=O)N3CCCCC3c3cccnc3)cc2)c1 (centres undefined) | -26.5% |
| Cc1c(C(=O)Nc2cccc(-c3nnc4n3CCCCC4)c2)oc2ccccc12 | -14.2% |
| COc1ccc(CSc2nnnn2-c2ccc(O)cc2)cc1F | -36.7% (active) |
| CC(=O)c1cccc(NC(=O)c2nc(-c3ccccc3)n(-c3cccc(C)c3)n2)c1 | -15.7% |
| COc1ccc(OCC(=O)Nc2nnc(-c3ccco3)s2)cc1 | -88.7% (active) |
| Cc1ccc(CCNC(=O)Cn2c(-c3cccs3)cc3cc(F)ccc32)cc1 | -40.1% (active) |
| CCC(CC)c1nnc(NC(=O)C2=COCCO2)s1 | -42.7% (active) |
| CCC(=O)N1CCc2cc(S(=O)(=O)NC(Cc3ccccc3)C(=O)NCc3ccccc3)ccc21 (centres undefined) | -62% (active) |
| CCOC(=O)N1CCC(Nc2c(NCCN3CCN(c4cccc(Cl)c4)CC3)c(=O)c2=O)CC1 | -24% |
| CC(C)c1ccc(NC(=O)c2ccc3c(O)c(S(=O)(=O)c4ccccc4)c(=O)[nH]c3c2)cc1 | -2.13% |
| Cn1c(=O)c2c(-c3ccccc3Br)n(Cc3ccccc3)cc2n(C)c1=O | -11.3% |
| CCOC(=O)C1CCN(C(=O)c2cccc(S(=O)(=O)N(CC)c3ccccc3)c2)CC1 | -4.11% |
| Cc1ccc(S(=O)(=O)Nc2ccc3ncccc3c2)cc1 | -37.6% (active) |
| COc1ccc(F)cc1S(=O)(=O)N1CCCCC1 | 1.35% |
| COc1ccc(C(=O)N(Cc2ccccc2)c2ccc(C)cc2)cc1S(=O)(=O)N1CCOCC1 | 8.42% |
| O=C(CSc1nnc(-c2cccs2)n1Cc1ccco1)c1ccc2c(c1)OCO2 | -31.7% (active) |
| Cc1ccc(-c2noc(CSc3nnc(-c4ccc(Cl)cc4)n3C)n2)cc1 | 0.344% |
| CCOc1cccc(SCc2noc(C(=O)NC(C)C)c2C(=O)O)c1 | 3.21% |
| CCCCc1ccc(S(N)(=O)=O)cc1 | -32.1% (active) |
| O=S(=O)(NCCOc1cccc2cccnc12)c1ccc(F)cc1 | 6.87% |
| CC1=NNC(=O)C1CCC(=O)N/N=C\c1ccc(Cl)c(Cl)c1 (centres undefined) | 6.69% |
| COc1ccc(S(=O)(=O)n2nc(C)c(S(=O)(=O)N3CCCCCC3)c2C)cc1 | 5.83% |
| COc1ccc(CNC(=O)c2cc3c(-c4ccccc4F)nn(C)c3s2)c(OC)c1 | 8.78% |
